Experimental data reported in ChEMBL document CHEMBL3988442, “University of Dundee, Small-Polar-MMV Screening Library” (2021).
For some of these results: Entries with a potency or affinity are not part of this list.

Experiments:
Set-up in all cases: scale not given: direction of the effect not stated beside the values
[1] = target: Protein translocase subunit SecA (Escherichia coli (strain K12)) (UniProt P10408); assay: Assay to Identify E. coli SecA ATPase Inhibitors; format: functional; details: 30 µM
[2] = target: T1, Ubiquitin-activating enzyme e1, putative (Leishmania donovani (strain BPK282A1)) (UniProt E9BSI1); assay: Leishmania donovani Ubiquitin Activating Enzyme (LdE1); format: functional; details: 30 µM
T1 sequence (whole entry): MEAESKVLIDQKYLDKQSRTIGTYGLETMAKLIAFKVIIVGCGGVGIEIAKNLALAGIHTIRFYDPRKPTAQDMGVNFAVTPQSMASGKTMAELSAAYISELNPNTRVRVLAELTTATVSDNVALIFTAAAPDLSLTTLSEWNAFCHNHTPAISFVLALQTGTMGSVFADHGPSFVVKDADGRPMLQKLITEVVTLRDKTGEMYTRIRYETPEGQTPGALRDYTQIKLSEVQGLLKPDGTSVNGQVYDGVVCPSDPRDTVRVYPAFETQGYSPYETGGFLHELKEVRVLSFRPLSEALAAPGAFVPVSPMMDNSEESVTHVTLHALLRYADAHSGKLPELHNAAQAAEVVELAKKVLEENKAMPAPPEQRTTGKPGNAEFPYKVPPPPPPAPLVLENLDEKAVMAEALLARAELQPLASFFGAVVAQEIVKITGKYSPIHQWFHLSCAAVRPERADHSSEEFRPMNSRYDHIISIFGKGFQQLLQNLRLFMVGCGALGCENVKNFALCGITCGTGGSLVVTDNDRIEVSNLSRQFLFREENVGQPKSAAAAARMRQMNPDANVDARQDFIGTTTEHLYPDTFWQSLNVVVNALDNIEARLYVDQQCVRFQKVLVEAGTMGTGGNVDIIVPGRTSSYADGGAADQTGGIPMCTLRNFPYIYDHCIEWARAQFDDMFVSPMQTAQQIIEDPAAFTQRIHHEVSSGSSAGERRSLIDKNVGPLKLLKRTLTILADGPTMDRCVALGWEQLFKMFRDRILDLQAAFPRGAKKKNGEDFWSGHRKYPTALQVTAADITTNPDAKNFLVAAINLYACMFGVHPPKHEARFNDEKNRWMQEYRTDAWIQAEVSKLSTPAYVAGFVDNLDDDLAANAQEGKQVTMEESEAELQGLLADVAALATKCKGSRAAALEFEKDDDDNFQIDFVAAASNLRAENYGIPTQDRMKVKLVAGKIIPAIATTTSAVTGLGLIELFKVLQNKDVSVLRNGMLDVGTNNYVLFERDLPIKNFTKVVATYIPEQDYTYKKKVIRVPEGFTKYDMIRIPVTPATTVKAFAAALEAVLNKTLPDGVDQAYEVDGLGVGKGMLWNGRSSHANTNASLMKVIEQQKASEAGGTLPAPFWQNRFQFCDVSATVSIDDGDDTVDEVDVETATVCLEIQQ

[3] = target: Sialic acid-binding Ig-like lectin 9 (Homo sapiens) (UniProt Q9Y336); assay: Hs-Siglec9 ALPHAscreen SOP 20170721; details: 10 µM
[4] = system: Trypanosoma cruzi; assay: Trypanosoma cruzi phosphomannomutase and mannose-1-phosphate guanylyltransferase assay; format: functional; details: 10 µM
[5] = target: T2, Arginase-2, mitochondrial (Homo sapiens) (UniProt P78540); assay: in vitro enzyme assay to detect the production of urea directly proportional to the activity of Arginase II; format: functional; details: 33.3 µM; further: in the data most compounds retested in dose-response had high values
T2 sequence (whole entry): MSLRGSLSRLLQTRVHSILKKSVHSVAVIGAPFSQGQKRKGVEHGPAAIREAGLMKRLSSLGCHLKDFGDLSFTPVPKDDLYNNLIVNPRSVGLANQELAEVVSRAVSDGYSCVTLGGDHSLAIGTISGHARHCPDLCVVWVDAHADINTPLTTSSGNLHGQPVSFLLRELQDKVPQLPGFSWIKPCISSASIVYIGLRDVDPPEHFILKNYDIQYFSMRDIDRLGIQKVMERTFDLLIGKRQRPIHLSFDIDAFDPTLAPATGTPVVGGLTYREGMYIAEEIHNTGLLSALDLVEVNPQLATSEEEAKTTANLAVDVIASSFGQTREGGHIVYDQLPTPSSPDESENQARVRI

[6] = target: T3, Proteasome subunit beta (Trypanosoma cruzi) (UniProt O96673); assay: Trypanosoma cruzi proteasome chymotrypsin-like activity (TcProtChymo) assay.; further: in the data most compounds retested in dose-response had high values; format: functional; details: 9.37 µM
T3 sequence (whole entry): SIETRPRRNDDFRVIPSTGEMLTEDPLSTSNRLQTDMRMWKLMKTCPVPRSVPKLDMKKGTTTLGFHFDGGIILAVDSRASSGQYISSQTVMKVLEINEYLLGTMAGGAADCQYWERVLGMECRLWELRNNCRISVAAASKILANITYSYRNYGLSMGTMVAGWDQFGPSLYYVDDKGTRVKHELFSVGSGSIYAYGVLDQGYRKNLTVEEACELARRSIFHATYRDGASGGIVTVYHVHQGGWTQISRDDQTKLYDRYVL

[7] = species: Homo sapiens; assay: To identify inhibition of the IFN signalling (Jak-Stat) pathway via expression of an eGFP reporter gene under the control of an IFN-stimulated response element (ISRE) containing MxA promoter.; format: functional; details: 30 µM
[8] = target: T4, Tyrosyl-tRNA synthetase, putative (Trypanosoma cruzi (strain CL Brener)) (UniProt Q4DSP6); assay: Trypanosoma cruzi tyrosyl tRNA synthetase (TcYRS) _High Tyrosine SOP; format: functional; details: 30 µM; further: in the data most compounds retested in dose-response had high values
T4 sequence (whole entry): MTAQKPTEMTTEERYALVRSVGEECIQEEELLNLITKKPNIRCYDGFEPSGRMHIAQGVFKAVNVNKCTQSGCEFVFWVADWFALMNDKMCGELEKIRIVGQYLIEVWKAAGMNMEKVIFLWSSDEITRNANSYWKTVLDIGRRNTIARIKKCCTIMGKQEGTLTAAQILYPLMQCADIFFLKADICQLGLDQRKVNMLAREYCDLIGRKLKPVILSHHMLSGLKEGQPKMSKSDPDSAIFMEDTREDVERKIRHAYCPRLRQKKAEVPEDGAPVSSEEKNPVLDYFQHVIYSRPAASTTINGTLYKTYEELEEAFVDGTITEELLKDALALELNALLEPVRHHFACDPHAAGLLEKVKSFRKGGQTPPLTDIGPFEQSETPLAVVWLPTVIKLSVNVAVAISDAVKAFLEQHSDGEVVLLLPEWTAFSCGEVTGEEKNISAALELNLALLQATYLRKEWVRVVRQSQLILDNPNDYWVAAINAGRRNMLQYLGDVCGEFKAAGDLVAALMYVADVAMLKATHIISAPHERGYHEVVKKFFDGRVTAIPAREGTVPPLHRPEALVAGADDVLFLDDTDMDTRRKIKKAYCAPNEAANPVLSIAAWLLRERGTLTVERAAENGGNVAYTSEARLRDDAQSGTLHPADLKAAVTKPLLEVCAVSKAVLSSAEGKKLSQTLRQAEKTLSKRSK

[9] = target: T4, Tyrosyl-tRNA synthetase, putative (Trypanosoma cruzi (strain CL Brener)); assay: Trypanosoma cruzi tyrosyl tRNA synthetase (TcYRS) SOP; format: functional; details: 30 µM
[10] = target: Chromo domain-containing protein 1 (Saccharomyces cerevisiae (strain ATCC 204508 / S288c) (Baker's yeast)) (UniProt P32657); assay: ScCHD-1 Enzyme Inhibition Assay; format: functional; details: 30 µM; further: in the data most compounds retested in dose-response had high values
Chromo domain-containing protein 1 (Saccharomyces cerevisiae (strain ATCC 204508 / S288c) (Baker's yeast)), sequence (P32657 whole entry, the tested form may be a part): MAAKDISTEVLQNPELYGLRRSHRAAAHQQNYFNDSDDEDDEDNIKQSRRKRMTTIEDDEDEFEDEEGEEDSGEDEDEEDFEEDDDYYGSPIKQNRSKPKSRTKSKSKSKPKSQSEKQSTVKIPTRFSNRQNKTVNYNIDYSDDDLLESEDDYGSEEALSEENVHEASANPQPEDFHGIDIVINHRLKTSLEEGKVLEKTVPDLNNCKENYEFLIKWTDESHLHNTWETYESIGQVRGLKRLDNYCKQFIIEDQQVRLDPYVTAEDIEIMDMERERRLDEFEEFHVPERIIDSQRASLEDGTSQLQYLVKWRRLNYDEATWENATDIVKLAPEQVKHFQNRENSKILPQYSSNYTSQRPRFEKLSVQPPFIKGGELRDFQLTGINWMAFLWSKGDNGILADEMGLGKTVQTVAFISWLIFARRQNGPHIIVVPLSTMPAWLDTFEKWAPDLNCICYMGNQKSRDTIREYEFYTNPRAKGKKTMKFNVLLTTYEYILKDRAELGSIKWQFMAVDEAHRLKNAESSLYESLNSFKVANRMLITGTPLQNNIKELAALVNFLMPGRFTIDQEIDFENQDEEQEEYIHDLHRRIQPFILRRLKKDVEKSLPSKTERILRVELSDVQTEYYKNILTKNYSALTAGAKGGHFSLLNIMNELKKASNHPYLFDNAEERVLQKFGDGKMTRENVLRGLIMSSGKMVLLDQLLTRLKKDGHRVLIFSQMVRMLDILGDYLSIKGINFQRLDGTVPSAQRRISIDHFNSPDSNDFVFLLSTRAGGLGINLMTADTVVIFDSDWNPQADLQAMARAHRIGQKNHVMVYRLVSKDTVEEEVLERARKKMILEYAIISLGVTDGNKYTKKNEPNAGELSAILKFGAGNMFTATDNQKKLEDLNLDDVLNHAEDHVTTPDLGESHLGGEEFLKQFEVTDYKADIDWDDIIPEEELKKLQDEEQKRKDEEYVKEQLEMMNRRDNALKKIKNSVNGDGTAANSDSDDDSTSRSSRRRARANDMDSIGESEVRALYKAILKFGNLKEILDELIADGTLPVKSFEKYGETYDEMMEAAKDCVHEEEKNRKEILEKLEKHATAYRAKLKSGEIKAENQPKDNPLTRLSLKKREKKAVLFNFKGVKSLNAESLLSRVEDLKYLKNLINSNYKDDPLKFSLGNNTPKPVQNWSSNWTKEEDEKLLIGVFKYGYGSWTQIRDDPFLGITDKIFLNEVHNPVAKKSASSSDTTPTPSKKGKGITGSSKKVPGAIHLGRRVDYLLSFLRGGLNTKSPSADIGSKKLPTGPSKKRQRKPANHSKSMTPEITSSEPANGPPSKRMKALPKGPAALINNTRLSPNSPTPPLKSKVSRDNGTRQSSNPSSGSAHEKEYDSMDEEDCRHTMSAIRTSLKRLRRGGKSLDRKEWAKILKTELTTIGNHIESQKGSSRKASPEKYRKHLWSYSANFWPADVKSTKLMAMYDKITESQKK

Sialic acid-binding Ig-like lectin 9 (Homo sapiens), sequence (Q9Y336 whole entry): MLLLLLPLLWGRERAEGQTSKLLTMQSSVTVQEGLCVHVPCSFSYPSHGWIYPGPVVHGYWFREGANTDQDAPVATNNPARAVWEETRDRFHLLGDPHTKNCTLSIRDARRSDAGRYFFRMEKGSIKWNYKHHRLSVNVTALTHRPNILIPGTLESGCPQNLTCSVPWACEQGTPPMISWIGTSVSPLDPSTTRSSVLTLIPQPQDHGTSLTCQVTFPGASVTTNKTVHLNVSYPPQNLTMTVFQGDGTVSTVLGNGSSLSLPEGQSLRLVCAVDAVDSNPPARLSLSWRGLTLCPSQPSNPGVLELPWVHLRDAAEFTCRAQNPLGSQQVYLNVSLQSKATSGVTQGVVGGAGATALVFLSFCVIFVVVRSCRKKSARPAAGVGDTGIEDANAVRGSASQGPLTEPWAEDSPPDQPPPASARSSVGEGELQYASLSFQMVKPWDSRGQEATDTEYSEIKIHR
Protein translocase subunit SecA (Escherichia coli (strain K12)), sequence (P10408 whole entry): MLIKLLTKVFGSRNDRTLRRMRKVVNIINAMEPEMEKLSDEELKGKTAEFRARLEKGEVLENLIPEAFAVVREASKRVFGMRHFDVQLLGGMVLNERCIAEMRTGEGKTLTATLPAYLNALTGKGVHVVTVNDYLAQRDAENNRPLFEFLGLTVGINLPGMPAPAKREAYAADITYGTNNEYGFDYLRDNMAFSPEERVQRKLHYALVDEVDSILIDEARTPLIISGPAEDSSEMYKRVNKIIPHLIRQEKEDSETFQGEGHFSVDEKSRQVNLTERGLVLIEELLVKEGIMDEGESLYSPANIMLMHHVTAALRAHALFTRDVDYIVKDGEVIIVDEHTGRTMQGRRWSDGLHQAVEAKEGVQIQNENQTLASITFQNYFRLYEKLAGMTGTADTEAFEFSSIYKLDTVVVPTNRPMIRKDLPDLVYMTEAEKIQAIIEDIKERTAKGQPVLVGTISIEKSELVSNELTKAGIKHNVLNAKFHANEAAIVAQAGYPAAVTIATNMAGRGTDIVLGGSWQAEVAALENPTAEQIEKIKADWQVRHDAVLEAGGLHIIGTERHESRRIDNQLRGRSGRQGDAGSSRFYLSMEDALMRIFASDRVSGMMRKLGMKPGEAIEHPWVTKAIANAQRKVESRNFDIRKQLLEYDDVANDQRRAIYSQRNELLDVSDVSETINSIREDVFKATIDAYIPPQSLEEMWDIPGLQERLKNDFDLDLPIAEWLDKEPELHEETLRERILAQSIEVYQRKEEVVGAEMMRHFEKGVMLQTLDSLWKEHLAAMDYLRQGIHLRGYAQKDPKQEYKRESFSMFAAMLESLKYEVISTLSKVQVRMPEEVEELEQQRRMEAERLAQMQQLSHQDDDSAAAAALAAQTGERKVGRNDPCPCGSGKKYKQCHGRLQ

SMILES | Percent Effect [1] | Percent Effect [2] | Percent Effect [3] | Percent Effect [4] | Percent Effect [5] | Percent Effect [6] | Percent Effect [7] | Percent Effect [8] | Percent Effect [9] | Percent Effect [10]
Cn1cnc2c1CCN(CCCc1ccccc1)C2 | -5.94% | 2.67% | 4.07% | 5.62% | -3.55% | 4.16% | 23.4% | 7.89% | 12.8% | -10.6%
Cc1ccccc1-c1cc(C(=O)NCCN2CCCS2(=O)=O)[nH]n1 | -1.9% | 12.8% | -10.8% | 9.3% | -2.05% | 5.72% | 4.69% | 5.26% | 20.5% | -1.78%
Cc1ncc2c(n1)CN(CCCc1nc3ccccc3o1)CC2 | -8.07% | 10.7% | 3.45% | 0% | -3.1% | 8.91% | -14.7% | 22.6% | 28.2% | -7.47%
CC1CN(CC(=O)NC2CCCC2)CCN1c1ccc2nncn2n1 (stereo not given) | -1.74% | 12.8% | 1.41% | 0.0939% | 4.1% | 15.8% | 12.2% | 7.18% | 20.5% | -1.24%
CCc1nc(C2CCCN2CCCS(=O)(=O)c2ccccc2)no1 (stereo not given) | -2.94% | 15.4% | -14.9% | 2.16% | 0.41% | 13.1% | 6.1% | 4.31% | 22.9% | -3.94%
CNC(=O)c1cccnc1Oc1ccccc1 | -2.06% | 19.5% | 16.3% | 5.07% | 0% | 13.5% | 10% | 4.83% | 12.5% | -9.58%
CC(C)NC(=O)Nc1ccc(CNCc2cccc(C#N)c2)cc1 | 2.25% | 20.8% | 4.68% | 0.933% | -0.615% | 6.84% | 0.521% | 9.8% | 28.2% | -12.8%
Cn1ncc(C(=O)N2CCCC(n3cccn3)C2)c1C1CC1 (stereo not given) | -4.48% | 10.7% | 0.531% | -3.61% | 3.1% | 11.6% | 8.56% | 2.63% | 5.13% | -7.06%
CCn1ccnc1CN1CCN(CC(O)Cn2cccn2)CC1 (stereo not given) | -5.85% | 0% | -2.48% | -1.97% | -4.51% | 11% | 18.6% | -0.478% | 6.02% | 1.41%
C[C@]1(O)CCN(Cc2cncs2)C[C@@H]1Oc1cccc(F)c1 | 0.894% | 4% | 6.06% | -4.93% | 3.1% | -1.64% | 14.1% | 1.06% | 2.5% | -19.6%
O=C(NCc1ccccc1)[C@H]1C[C@@H]2CN(S(=O)(=O)C3CC3)C[C@H]1O2 | -3.6% | 1.3% | -4.1% | -3.99% | -1.22% | 14.4% | 14.4% | 3.68% | 7.69% | 1.77%
CN1[C@H](Cn2cccn2)C[C@@H]2CN(C(=O)Cc3cccs3)CC[C@@H]21 | -4.49% | 11.7% | -0.662% | -3.56% | -1.83% | 9.53% | 18.5% | 6.76% | 0% | -10.4%
CC(=O)N1[C@H](CN(C)C)C[C@@H]2CN(C(=O)c3cccc(F)c3)CC[C@@H]21 | -6.12% | 9.09% | -5.21% | -3.19% | -12.8% | 14.2% | 14.5% | 3.87% | 0% | -5.63%
O=C(NCc1cc(O)ncn1)C1CCOc2ccccc2C1 (stereo not given) | -6.27% | 5.41% | 6.22% | 1.26% | 5.94% | 14.4% | 15.2% | 6.92% | 12.2% | -2.81%
Cc1ccc(Cl)cc1N1CCC(CNC(=O)CCn2ccnc2)C1 (stereo not given) | -4.06% | 5.13% | -8.73% | 10.8% | 2.05% | 12.2% | 9.72% | 12.9% | 22.9% | -4.33%
CCNC(=O)N1CCN(C(=O)c2cc(Cl)cc3cccnc23)CC1 | -1.06% | 0% | 3.31% | -1.03% | 3.28% | 7.93% | 6.48% | -0.478% | -1.21% | 2.64%
Cc1nc[nH]c1CN1CCN(C(=O)CCC(F)(F)F)[C@H]2CS(=O)(=O)C[C@H]21 | -7.21% | 2.7% | 12% | 7.66% | 14.3% | 15.1% | 11.2% | 7.98% | 12.2% | -1.8%
CC(C)(C)c1cn2nc(N3CCC[C@@H]3CO)sc2n1 | -2.65% | 10.3% | -1.69% | -0.282% | 2.87% | 6.57% | 2.26% | 2.39% | 13.2% | -0.0525%
COCCCNc1nccc(-c2c[nH][nH]c2=O)n1 | -1.57% | 8% | -3.19% | -6.63% | -3.55% | 19.9% | 12.9% | -1.58% | 0% | -11.7%
